# Reference: PubChem BioAssay (NCATS)
# Where “and” joins values, the source holds several entries; their conditions need not be identical. Equal entries are not always repeated. Inconclusive results are not listed. A structure can be active in one record and inactive in another. Values without a mark were called inactive. Calls of active or inactive are those of the source. The call rests on the fitted dose curve; in most records, active means well fitted inhibition curve with a large enough effect; inconclusive means small, poorly fitted or top-dose-only effect; inactive means flat fitted curve, though single readings scatter.
# Columns and labels:
# [1] = Drug repurposing screens with cells derived from glioblastoma tumor samples (AID 1345199); conditions: GBM patient neurospheres viability, ATP luminescence, 48 h; further: nearly all actives have a fitted effect of over 40% in size
# Outline: (§1)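 Four patient lines of CD133+ GBM neurospheres were screened at several concentrations; hits were retested in those lines plus three slower-growing GBM lines, using 48-hour treatment and ATP-based viability.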
# [2] = test system: astro; assay: as above; conditions: viability, ATP luminescence, 48 h; series mostly up to 45.9 µM
# Outline: as §1
# [3] = at 45.9 µM (top of the series), tumour line B
# [4] = at 45.9 µM (top of the series), tumour line D
# [5] = at 46 µM (top of the series), tumour line A
# [6] = at 46.1 µM (top of the series), tumour line C
# [7] = at 20 µM (top of the series), tumour line C
# [8] = at 21.2 µM (top of the series), tumour line B
# [9] = at 21.2 µM (top of the series), tumour line D
# [10] = at 21.3 µM (top of the series), tumour line A
# On the % scale 0 is the no-effect control and ±100 the full control effect; potency means the concentration at half of the fitted maximal effect.
structure (smiles),measurement,setting,value
C=CCOc1ccc(CC(=O)O)cc1Cl,"activity, negative = cell killing",[1]; [3],0.88%
same,"activity, negative = cell killing",[1]; [4],1.11%
same,"activity, negative = cell killing",[1]; [5],-23%
same,"activity, negative = cell killing",[1]; [6],0.211%
same,Potency,[2],inactive
CN[C@@H]1[C@H](O[C@H]2[C@H](O[C@H]3[C@H](O)[C@@H](O)[C@H](N=C(N)N)[C@@H](O)[C@@H]3N=C(N)N)O[C@@H](C)[C@]2(O)CO)O[C@@H](CO)[C@H](O)[C@H]1O,"activity, negative = cell killing",[1]; [3],-12.7%
same,"activity, negative = cell killing",[1]; [4],-12.4%
same,"activity, negative = cell killing",[1]; [5],-5.62%
same,"activity, negative = cell killing",[1]; [6],-12.6%
same,Potency,[2],inactive
CCN(CC)CCOC[C@H]1O[C@@H](O)[C@H](OCCN(CC)CC)[C@@H](O)[C@@H]1O,"activity, negative = cell killing",[1]; [3],-9.61%
same,"activity, negative = cell killing",[1]; [4],-16.5%
same,"activity, negative = cell killing",[1]; [5],-26.4%
same,"activity, negative = cell killing",[1]; [6],-24.8%
same,Potency,[2],inactive
CCCC1C(=O)N2C(N(C)C)=Nc3ccc(C)cc3N2C1=O (stereo not given),"activity, negative = cell killing",[1]; [7],-0.417%
same,"activity, negative = cell killing",[1]; [8],-20.8%
same,"activity, negative = cell killing",[1]; [9],-11.9%
same,"activity, negative = cell killing",[1]; [10],-28.1%
same,Potency,[2],inactive
CC[C@H](C)[C@@H]1NC(=O)[C@H](Cc2ccc(O)cc2)NC(=O)[C@@H](N)CSSC[C@@H](C(=O)N2CCC[C@H]2C(=O)N[C@@H](CC(C)C)C(=O)NCC(N)=O)NC(=O)[C@H](CC(N)=O)NC(=O)[C@H](CCC(N)=O)NC1=O,"activity, negative = cell killing",[1]; [3],-4.51%
same,"activity, negative = cell killing",[1]; [4],-1.96%
same,"activity, negative = cell killing",[1]; [5],-11.4%
same,"activity, negative = cell killing",[1]; [6],-6.16%
same,Potency,[2],inactive
CCCOc1cc(N)ccc1C(=O)OCCN(CC)CC,"activity, negative = cell killing",[1]; [7],3.99%
same,"activity, negative = cell killing",[1]; [8],-3.15%
same,"activity, negative = cell killing",[1]; [9],-24.1%
same,"activity, negative = cell killing",[1]; [10],3.16%
same,Potency,[2],inactive
CCCOC(=O)c1ccccc1O,"activity, negative = cell killing",[1]; [3],-5.91%
same,"activity, negative = cell killing",[1]; [4],2.55%
same,"activity, negative = cell killing",[1]; [5],-23.3%
same,"activity, negative = cell killing",[1]; [6],-5.92%
same,Potency,[2],inactive
C=N[C@@H](C(=O)N[C@@H]1C(=O)N2[C@@H]1SC(C)(C)[C@@H]2C(=O)O)c1ccccc1,"activity, negative = cell killing",[1]; [3],-11%
same,"activity, negative = cell killing",[1]; [4],-11.4%
same,"activity, negative = cell killing",[1]; [5],-8.19%
same,"activity, negative = cell killing",[1]; [6],-15.6%
same,Potency,[2],inactive
CC(C)CCCC(C)NC(C)C (stereo not given),"activity, negative = cell killing",[1]; [3],-14.7%
same,"activity, negative = cell killing",[1]; [4],-20.7%
same,"activity, negative = cell killing",[1]; [5],-22.7%
same,"activity, negative = cell killing",[1]; [6],-7.93%
same,Potency,[2],inactive
CNCC(O)c1ccc(OC(=O)C(C)(C)C)c(OC(=O)C(C)(C)C)c1 (stereo not given),"activity, negative = cell killing",[1]; [7],5.42%
same,"activity, negative = cell killing",[1]; [8],-16.5%
same,"activity, negative = cell killing",[1]; [9],-22.8%
same,"activity, negative = cell killing",[1]; [10],-18%
same,Potency,[2],inactive
CCC(C)[C@@H](N)C(=O)O (stereo not given in full),"activity, negative = cell killing",[1]; [3],-9.25%
same,"activity, negative = cell killing",[1]; [4],-6.09%
same,"activity, negative = cell killing",[1]; [5],-16.7%
same,"activity, negative = cell killing",[1]; [6],10.2%
same,Potency,[2],inactive
Nc1nc(/C(=C/CC(=O)O)C(=O)N[C@@H]2C(=O)N3C(C(=O)O)=CCS[C@H]23)cs1,"activity, negative = cell killing",[1]; [3],-0.0909%
same,"activity, negative = cell killing",[1]; [4],-11.4%
same,"activity, negative = cell killing",[1]; [5],12.2%
same,"activity, negative = cell killing",[1]; [6],20.6%
same,Potency,[2],inactive
FC(F)OC(Cl)C(F)(F)F (stereo not given),"activity, negative = cell killing",[1]; [3],-4.99%
same,"activity, negative = cell killing",[1]; [4],-20.2%
same,"activity, negative = cell killing",[1]; [5],-34.3%
same,"activity, negative = cell killing",[1]; [6],-9.7%
same,Potency,[2],inactive
CCCc1ccc(C(=O)O)cc1,"activity, negative = cell killing",[1]; [3],-12.5%
same,"activity, negative = cell killing",[1]; [4],-19.9%
same,"activity, negative = cell killing",[1]; [5],-22.4%
same,"activity, negative = cell killing",[1]; [6],3.37%
same,Potency,[2],inactive
CN1CCC(OC(=O)C(Oc2ccc(Cl)cc2)Oc2ccc(Cl)cc2)CC1,"activity, negative = cell killing",[1]; [3],-23.9%
same,"activity, negative = cell killing",[1]; [4],-4.4%
same,"activity, negative = cell killing",[1]; [5],-21%
same,"activity, negative = cell killing",[1]; [6],-21%
same,Potency,[2],inactive
CC(C)N1CCN(c2ccc(OC[C@H]3CO[C@](Cn4cncn4)(c4ccc(Cl)cc4Cl)O3)cc2)CC1,"activity, negative = cell killing",[1]; [7],-6.28%
same,Potency,[1]; tumour line A,2.51 µM (active)
same,Potency,[1]; tumour line B,14.1 µM (active)
same,Potency,[1]; tumour line D,10 µM (active)
same,Potency,[2],inactive
COC(=O)C(CN)c1c[nH]c2ccc(OC)cc12 (stereo not given),"activity, negative = cell killing",[1]; [3],-10.3%
same,"activity, negative = cell killing",[1]; [4],-14.4%
same,"activity, negative = cell killing",[1]; [5],-30.9%
same,"activity, negative = cell killing",[1]; [6],-0.904%
same,Potency,[2],inactive
O=C(O)CCC/C=C\C[C@@H]1[C@@H](/C=C/[C@@H](O)COc2cccc(Cl)c2)[C@H](O)C[C@@H]1O,"activity, negative = cell killing",[1]; [3],-7.43%
same,"activity, negative = cell killing",[1]; [4],0.189%
same,"activity, negative = cell killing",[1]; [5],-25.8%
same,"activity, negative = cell killing",[1]; [6],-22.5%
same,Potency,[2],inactive
NC(=S)NS(=O)(=O)c1ccc(N)cc1,"activity, negative = cell killing",[1]; [3],-6.04%
same,"activity, negative = cell killing",[1]; [4],0.448%
same,"activity, negative = cell killing",[1]; [5],-23.8%
same,"activity, negative = cell killing",[1]; [6],-8.76%
same,Potency,[2],inactive
CCCC(CCC)C(=O)OC1C[C@H]2CC[C@@H](C1)[N+]2(C)C (stereo not given in full),"activity, negative = cell killing",[1]; [3],-8.76% and -2.82%
same,"activity, negative = cell killing",[1]; [4],-23.5% and -24.1%
same,"activity, negative = cell killing",[1]; [6],-20.2%
same,Potency,[1]; tumour line A,17.8 µM (active)
same,Potency,[2],inactive
CS(=O)(=O)OCC(O)C(O)COS(C)(=O)=O (stereo not given),"activity, negative = cell killing",[1]; [3],-10.6%
same,"activity, negative = cell killing",[1]; [4],-10.3%
same,"activity, negative = cell killing",[1]; [5],-29.4%
same,"activity, negative = cell killing",[1]; [6],-1.32%
same,Potency,[2],inactive
NC(=O)OC[C@@H]1[C@H](NC(=O)/C(=N\OCC(=O)O)c2csc(N)n2)C(=O)N1S(=O)(=O)O,"activity, negative = cell killing",[1]; [3],5.57%
same,"activity, negative = cell killing",[1]; [4],5.27%
same,"activity, negative = cell killing",[1]; [5],-4.61%
same,"activity, negative = cell killing",[1]; [6],-1.35%
same,Potency,[2],inactive
COc1ccc(C(=O)CCC(=O)O)c2ccccc12,"activity, negative = cell killing",[1]; [3],0.841%
same,"activity, negative = cell killing",[1]; [4],1.24%
same,"activity, negative = cell killing",[1]; [5],-50.8%
same,"activity, negative = cell killing",[1]; [6],-26.3%
same,Potency,[2],inactive
O=C(Cc1cccs1)N[C@@H]1C(=O)N2C(C(=O)[O-])=C(C[n+]3ccccc3)CS[C@H]12,"activity, negative = cell killing",[1]; [3],-13.3%
same,"activity, negative = cell killing",[1]; [4],8.29%
same,"activity, negative = cell killing",[1]; [5],-29.7%
same,"activity, negative = cell killing",[1]; [6],-10.2%
same,Potency,[2],inactive
O=C(OCc1ccccc1)c1cccnc1,"activity, negative = cell killing",[1]; [3],-17.7%
same,"activity, negative = cell killing",[1]; [4],-1.76%
same,"activity, negative = cell killing",[1]; [5],-18.6%
same,"activity, negative = cell killing",[1]; [6],7.49%
same,Potency,[2],inactive
O=C1C2CC3CC1CC(O)(C3)C2,"activity, negative = cell killing",[1]; [3],0.0639%
same,"activity, negative = cell killing",[1]; [4],-11.1%
same,"activity, negative = cell killing",[1]; [5],-19.7%
same,"activity, negative = cell killing",[1]; [6],-14.8%
same,Potency,[2],inactive
CC(=O)N=c1sc(S(N)(=O)=O)nn1C,"activity, negative = cell killing",[1]; [7],-7.38%
same,"activity, negative = cell killing",[1]; [8],-5.71%
same,"activity, negative = cell killing",[1]; [9],-24.8%
same,"activity, negative = cell killing",[1]; [10],-18.1%
same,Potency,[2],inactive
CC(C)(C)NCC(O)CSc1nc(-c2ccc(C(N)=O)s2)cs1 (stereo not given),"activity, negative = cell killing",[1]; [3],-20.2%
same,"activity, negative = cell killing",[1]; [4],-9.92%
same,"activity, negative = cell killing",[1]; [6],-12.2%
same,Potency,[1]; tumour line A,17.8 µM (active)
same,Potency,[2],inactive
COc1cc2c(cc1OC)[C@@H](c1ccccc1)CN(C)CC2,"activity, negative = cell killing",[1]; [3],-22%
same,"activity, negative = cell killing",[1]; [4],-9.13%
same,"activity, negative = cell killing",[1]; [6],-17.9%
same,Potency,[1]; tumour line A,20 µM (active)
same,Potency,[2],inactive
COc1ccc2c(=O)c(C)c(-c3ccccc3)oc2c1CN(C)C,"activity, negative = cell killing",[1]; [3],-11.5%
same,"activity, negative = cell killing",[1]; [4],-20.7%
same,"activity, negative = cell killing",[1]; [6],-17.7%
same,Potency,[1]; tumour line A,20 µM (active)
same,Potency,[2],inactive
